# Among all 88,000 compounds or so, about 260 (0.3%) were called active. The list comes from a sample in which actives are over-represented; it also holds similar structures and randomly drawn compounds. Values without a mark were called inactive.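 How the source made its calls: active means compounds that reduce the energy-transfer binding signal between the protein and its labelled peptide by more than half; inactive means the rest.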
# Target: Mothers against decapentaplegic homolog 3 (Homo sapiens) (UniProt P84022)
# Assay: Smad3/FoxH1 peptide binding inhibitors, primary screen, biochemical, TR-FRET (AID 630);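 further: 0% = Smad3 plus labelled peptide maximal FRET and 100% = peptide-only background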
# Conditions: TR-FRET Smad3/Dy647-FoxH1 peptide binding, europium anti-His; at 25 µM; active compounds read high
# Chain of Mothers against decapentaplegic homolog 3 (Homo sapiens) (P84022 whole entry, looked up): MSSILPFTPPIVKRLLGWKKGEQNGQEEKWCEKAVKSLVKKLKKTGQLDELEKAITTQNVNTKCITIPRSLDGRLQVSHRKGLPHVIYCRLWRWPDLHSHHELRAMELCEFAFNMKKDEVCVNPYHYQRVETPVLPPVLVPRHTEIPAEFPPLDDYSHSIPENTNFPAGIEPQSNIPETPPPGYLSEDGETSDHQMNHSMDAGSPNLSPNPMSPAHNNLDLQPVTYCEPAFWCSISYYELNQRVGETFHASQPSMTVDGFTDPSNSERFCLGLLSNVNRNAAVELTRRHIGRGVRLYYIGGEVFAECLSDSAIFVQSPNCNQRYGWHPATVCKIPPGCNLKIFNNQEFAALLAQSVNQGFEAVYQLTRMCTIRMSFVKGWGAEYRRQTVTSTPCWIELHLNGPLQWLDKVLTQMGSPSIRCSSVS
row,Structure (SMILES),inhibition
1,Cc1ccc(-c2noc(CSc3nnc(-c4cccs4)n3C)n2)cc1,-3.4%
2,O=C(Cc1ccc(-n2c(=O)c3sccc3n(Cc3ccc(F)cc3)c2=O)cc1)NCc1ccco1,-21.8%
3,COc1ccc(-c2nn(-c3ccccc3)cc2C(=O)Nc2nccs2)cc1OC,-5%
4,CNC(=O)c1nnc(Cc2ccc(Cl)cc2)o1,-6.06%
5,CC(C)Oc1ccc(Oc2ccc(C(F)(F)F)cn2)cc1,0.6%
6,O=C(Cc1c(O)c2ccccc2[nH]c1=O)NCc1ccccc1,7.06%
7,O=C(CSCc1ccc(Cl)cc1)N1CCCCC1,-8.93%
8,Cc1cc(Cl)c(S(=O)(=O)N(C)C)cc1OCC(N)=O,-1.09%
9,CC(C)CCNC(=O)Cn1c(=O)oc2cc(S(=O)(=O)N3CC(C)CC(C)C3)ccc21 (stereo unspecified),7.82%
10,CS(=O)(=O)N(CC(=O)N1CCN(c2ccc(F)cc2)CC1)C1CCCCC1,-8.5%
11,Cc1cc(C)cc(N(CC(=O)N2CC=C(c3ccccc3)CC2)S(=O)(=O)c2c(C)noc2C)c1,-9.86%
12,CCOC(=O)C1=C(C)NC(SC)=NC1c1ccccc1 (stereo unspecified),-3.1%
13,CCN1CCN(c2ncnc3c2oc2nc(C)c4c(c23)CC(C)(C)OC4)CC1,-8.93%
14,Cc1ccc(-c2cnc(NC(=O)CCC(=O)N(C)Cc3ccccc3)n2C)cc1,8.43%
15,CN(C)C(=O)c1cc(Br)ccc1Cl,1.18%
16,Cc1c(CCO)c(=O)n(-c2ccccc2)n1S(=O)(=O)c1ccc(F)cc1,-23.9%
17,COc1ccc(N/N=C2/CCCCC2=O)cc1,-1.11%
18,CCOC(=O)c1c(NC(=O)CCl)sc(C(=O)N(CC)CC)c1C,14.1%
19,Cn1c2c(c(=O)n(C)c1=O)C(c1cccc([N+](=O)[O-])c1)Nc1ccccc1O2 (stereo unspecified),-10.5%
20,CC1(CC(=O)O)O[C@@H]2CCCCC[C@H]2O1 (tested in a mixture with another compound),14%
21,Cc1cc2cc(CNC(=O)c3cccs3)ccc2[nH]1,4.85%
22,O=C(c1ccco1)N1CCN(C(=O)C2CCCN(S(=O)(=O)c3cccc4nsnc34)C2)CC1 (stereo unspecified),-9.4%
23,CC(=O)Nc1ccc(OCC(O)CN2CCN(c3ccccc3Cl)CC2)cc1 (stereo unspecified),4.39%
24,Cn1nc(-c2ccccc2)c(-c2nc(-c3ccc(Cl)cc3)no2)c1Cl,2.93%

row,Structure (SMILES),inhibition
1,O=C(O)[C@@H]1CCc2ccc3ccccc3c2[C@H]1c1cccc2ccccc12,-9.06%
2,O=C(CCN1CCc2ccccc2C(O)(c2ccccc2)C1)c1ccc2c(c1)OCCO2 (stereo unspecified),8.66%
3,NC1=NC(=O)C2(COC(c3ccccc3Cl)OC2)S1 (stereo unspecified),8.22%
4,CCc1ccccc1NC(=O)CN(C)S(=O)(=O)c1ccc2c(c1)c(=O)n(C)c(=O)n2C,-4.79%
5,CCCn1c(C)cc(C(=O)COC(=O)c2c(C)nn(-c3ccccc3)c2C)c1C,-7.34%
6,CCOCCCNC(=O)C(NC(=O)c1ccc(=O)[nH]c1)c1ccc(C)cc1 (stereo unspecified),-19.1%
7,Cc1cc(NC(=O)CS(=O)(=O)c2cn(C)c3ccccc23)no1,-0.74%
8,CCOC(=O)C(C)n1cnc2sc(C)c(C)c2c1=O (stereo unspecified),5.75%
9,Cc1cccc(NC(=O)CSc2nc3c(c(=O)[nH]2)CCCC3)c1C,5.9%
10,CCOc1ccc(N=C2NC(=O)S/C2=C\c2ccc(O)cc2)cc1,-8.11%
11,Cc1cc(C)nc(N2CCN(c3ncnc4c3oc3ccccc34)CC2)n1,2.31%
12,Cc1ccc(S(=O)(=O)N(C)C2(C)CCS(=O)(=O)C2)cc1 (stereo unspecified),-7.37%
13,COc1ccc(C(=O)OCC(=O)NCC2CCCCC2)cc1S(=O)(=O)N1CCCc2ccccc21,0.19%
14,Cc1cccn2c(=O)c(/C=C(\C#N)S(=O)(=O)c3ccc(Cl)cc3)c(N3CCC(C(N)=O)CC3)nc12,0.22%
15,COc1ccc2c(c1)cc1n2CCN=C1NN,17.3%
16,COc1ccc(S(=O)(=O)N/N=C\c2ccc(OC)c(COc3ccc(C)cc3[N+](=O)[O-])c2)cc1,-3.11%
17,CC1CCN(C(=O)c2cc3nc(C4CC4)cc(C(F)(F)F)n3n2)CC1,6.46%
18,Cc1noc(COc2ccccc2OCc2onc(C)c2Cl)c1Cl,-10.7%
19,CCC1CCCCN1CCCNC(=O)C1CCC(Cn2c(=O)[nH]c3ccccc3c2=O)CC1 (stereo unspecified),14.2%
20,CCc1cccc(C)c1N(C(=O)Cn1c(CO)nc2ccccc21)C(C)COC (stereo unspecified),-3.83%
21,Cc1ccc(/C=N/NC(=O)Cn2nc(C)c(Br)c2C)o1,21.4%
22,O=S(=O)(O)c1ccc(O)c2ncccc12.O=S(=O)(O)c1ccc(O)c2ncccc12.[Zn],63.9% (active)
23,Cn1cc(S(=O)(=O)N2CCN(c3ccc(F)cc3)CC2)c(=O)n(C)c1=O,-0.19%
24,Cc1cc(SCC(=O)c2ccccc2)nc(SCC(=O)c2ccccc2)n1,-1.72%

row,Structure (SMILES),inhibition
1,O=C(COc1ccccc1)Nc1nonc1NC(=O)COc1ccccc1,8.67%
2,O=S1(=O)C=C(SCCN2CCCC2)c2ccccc21,17.4%
3,CC1=NN(c2ccccc2)C(=O)[C@H]1N=Nc1ccc(S(N)(=O)=O)cc1,-0.1%
4,Cc1ccc(C2C(C#N)C(C#N)N3CCCN23)cc1 (stereo unspecified),-8.98%
5,CCOc1ccc(C(O)Cc2nc3ccccc3n2C)cc1 (stereo unspecified),3.1%
6,CCOc1ccc(NC(=O)C2CCCN(C(=O)Nc3ccccc3)C2)cc1 (stereo unspecified),10.5%
7,O=C(Nc1ccc(Oc2ccccc2)cc1)c1ccco1,-3.88%
8,O=C(O)[C@@H]1CS[C@]2(CCCN(Cc3ccccc3)C2)N1,7.7%
9,CC(NC(=O)C1CCC(CNc2c(N3CCOCC3)c(=O)c2=O)CC1)c1ccccc1 (stereo unspecified),-2.58%
10,Cc1nc(NC(=O)C2CCCCC2)sc1C,10.5%
11,O=C(O)c1nn(-c2ccc(Cl)cc2)c2c1C(=O)c1ccccc1C2=O,53.4% (active)
12,OCCNc1nc2ccccc2[nH]1,3.77%
13,O=C(Nc1ccccc1C(=O)NCCCn1ccnc1)c1ccc(Cl)cc1Cl,-0.02%
14,CCOc1ccc(CN(Cc2ccco2)S(=O)(=O)c2ccc(-n3cnnn3)c(OC)c2)cc1,-8.78%
15,CN(C)c1ccc(CNC2C3CC4CC(C3)CC2C4)cc1 (stereo unspecified),8.16%
16,CCC(CC)C(=O)N1CC(=O)Nc2ccc(Br)cc2C1c1ccccc1 (stereo unspecified),1.61%
17,Cc1cccc(N2CCN(C(=O)c3cnn4c(C(F)F)cc(-c5ccccc5)nc34)CC2)c1C,8.08%
18,Cc1ccc(-n2c(=O)cc(N3CCN(Cc4ccccc4)CC3)[nH]c2=O)cc1,2.1%
19,Cc1ccc(NC(=O)CSCC(=O)N2CCOCC2)cc1,8.2%
20,COc1ccc(C(=O)Nc2ccc(CN3CCOCC3)cc2)cc1,11%
21,OC[C@@H]1O[C@H](n2cnc3c(SCc4ccccc4)ncnc32)[C@H](O)[C@H]1O,4.63%
22,CC(C)c1nc2oc3c(N4CCN(C)CC4)ncnc3c2c2c1CCC2,51.1% (active)
23,CCCCOc1ccc(N(CC(=O)NCC2CCCO2)C(=O)CCC(=O)Nc2cc(C)ccn2)cc1 (stereo unspecified),2.38%
24,COc1ccccc1CNS(=O)(=O)c1ccc(C)cc1,9.13%

row,Structure (SMILES),inhibition
1,Cc1ccnc(NC(=O)c2ccc(NC(=O)c3ccco3)cc2)c1,8.59%
2,CCOc1ccc(S(=O)(=O)NCC2CCCO2)cc1 (stereo unspecified),-12%
3,COC(=O)c1ccc(Cc2ccccc2)o1,6.44%
4,COC(=O)c1cc(NC(=O)CC2C(=O)NCCN2C(=O)c2ccc(F)cc2)cc(C(=O)OC)c1 (stereo unspecified),-2.76%
5,CCCNC(=O)N1CCN(C(=O)NCCC)CC1,0.05%
6,COC(=O)c1ccc(CSc2nc3cc(Cl)ccc3o2)cc1,8.67%
7,CCOc1c(Cl)cc(/C=N/O)cc1OC,5.66%
8,O=C(NC1CCC(O)CC1)c1ccc(S(=O)(=O)NCc2ccco2)cc1 (stereo unspecified),1.61%
9,C=CCN(C(=O)Nc1ccc2oc(C)nc2c1)c1ccccc1,1.13%
10,COc1cc(OC)c(-n2c(C)cc(C=O)c2C)cc1Cl,2.99%
11,COc1cccc(N=c2oc3c(C)ncc(CO)c3cc2C(N)=O)c1,10.9%
12,O=C(O)c1ccc(C(=O)c2ccccc2C(=O)O)cc1C(=O)O,63.5% (active)
13,O=C(Nc1cccc2ccccc12)N1CCN(Cc2ccc3c(c2)OCO3)CC1,8.91%
14,CCOc1ccc(NC(=O)N(CC(C)C)CC(C)C)cc1,3.46%
15,CC(O)CN(Cc1ccc(Cl)cc1)CC(C)O (stereo unspecified),0.45%
16,COC(=O)c1ccc(NC(=O)c2ccco2)cc1,66.7% [fluorescence artefact?] (active)
17,COC(=O)C1=C(C)Nc2ncnn2C1c1cccnc1 (stereo unspecified),-10.7%
18,Cn1nc(-c2ccccc2)c(CSc2cccc(Cl)c2)c1Cl,-0.19%
19,O=C(O)c1c(Br)c(Br)c(Br)c(Br)c1C1c2ccc(O)cc2Oc2cc(O)ccc21,93.1% (active)
20,Cc1oc2nc(SCC(=O)Nc3ccc(S(N)(=O)=O)cc3)nc(NC(=O)c3ccccc3)c2c1C,-117%
21,CC(=O)c1ccc(-n2nnnc2SCC(=O)N2CCN(C(=O)c3ccco3)CC2)cc1,6.3%
22,FC(F)(F)c1ccc2nnc(-c3c(Cl)cccc3Cl)n2c1,-1.74%
23,c1ccc(C(c2ccccc2)N2CCN(Cc3nnnn3C3CCCCC3)CC2)cc1,-7.75%
24,N#C/C(=C\c1ccccc1)c1n[nH]c(Cn2cncn2)n1,8.55%

# From PubChem BioAssay AID630 (Emory University Molecular Libraries Screening Center, 2007)
